# Source: article PMC7862700, “An all-to-all approach to the identification of sequence-specific readers for epigenetic DNA modifications on cytosine”
# Experiments:
# Assay in all cases: DAPPL (digital affinity profiling via proximity ligation, sequencing); 10 mM Tris-HCl pH 7.5, 50 mM NaCl, 1 mM DTT, 4% glycerol, room temperature, 30 min; GST-TFs on glutathione beads, 16-mer random dsDNA library, 0.1% formaldehyde crosslink after washing; high values mean tight binding
# FLI1 = target: T1, FLI1 (Homo sapiens, UniProt Q01543 1-452); details: protein: recombinant; tags: N-terminal GST; dsDNA, one strand shown
# T1 sequence: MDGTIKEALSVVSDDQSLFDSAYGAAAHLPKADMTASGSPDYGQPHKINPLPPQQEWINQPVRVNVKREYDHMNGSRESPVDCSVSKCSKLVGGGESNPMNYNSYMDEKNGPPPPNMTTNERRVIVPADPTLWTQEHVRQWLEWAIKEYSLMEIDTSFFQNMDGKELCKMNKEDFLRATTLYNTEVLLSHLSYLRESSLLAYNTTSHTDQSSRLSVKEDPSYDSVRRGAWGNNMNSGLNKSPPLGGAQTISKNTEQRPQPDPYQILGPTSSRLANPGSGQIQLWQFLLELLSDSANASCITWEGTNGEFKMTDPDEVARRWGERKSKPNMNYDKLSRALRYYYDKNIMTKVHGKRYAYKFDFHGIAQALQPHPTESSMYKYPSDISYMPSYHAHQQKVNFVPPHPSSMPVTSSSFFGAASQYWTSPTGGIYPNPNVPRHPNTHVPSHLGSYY
# Procedure, shortened: (§1)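 Binding signal is defined as a hexamer's read frequency for one factor over its frequency for the tag-only sample. To obtain reads, GST-fused human transcription factors were expressed in yeast, captured on glutathione beads, barcoded with DNA and pooled with that sample. Pools met 200 nmole of a 16-mer random double-stranded DNA library in Tris/NaCl/DTT/glycerol buffer for 30 min at room temperature before washing, 0.1% formaldehyde crosslinking, proximity ligation (BsaI/T4 ligase, 1 h, 37 °C), PCR and Illumina NextSeq500 sequencing.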
# ELK1 = target: T2, ELK1 (Homo sapiens, UniProt P19419 1-428); details: protein: recombinant; tags: N-terminal GST; dsDNA, one strand shown
# T2 sequence: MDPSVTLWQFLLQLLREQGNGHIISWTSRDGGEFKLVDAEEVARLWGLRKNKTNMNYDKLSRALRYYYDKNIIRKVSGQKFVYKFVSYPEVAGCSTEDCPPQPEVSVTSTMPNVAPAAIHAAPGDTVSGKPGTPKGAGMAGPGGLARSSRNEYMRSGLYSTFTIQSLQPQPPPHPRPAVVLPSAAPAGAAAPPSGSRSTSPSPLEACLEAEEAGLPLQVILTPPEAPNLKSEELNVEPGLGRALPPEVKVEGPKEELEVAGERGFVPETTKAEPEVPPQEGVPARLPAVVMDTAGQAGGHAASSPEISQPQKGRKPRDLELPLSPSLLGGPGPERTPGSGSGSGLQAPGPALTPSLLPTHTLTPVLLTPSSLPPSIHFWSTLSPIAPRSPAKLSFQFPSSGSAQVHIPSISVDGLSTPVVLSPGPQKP
# Procedure, shortened: as §1
# GABPA = target: T3, GABPA (Homo sapiens, UniProt Q06546 1-454); details: protein: recombinant; tags: N-terminal GST; dsDNA, one strand shown
# T3 sequence: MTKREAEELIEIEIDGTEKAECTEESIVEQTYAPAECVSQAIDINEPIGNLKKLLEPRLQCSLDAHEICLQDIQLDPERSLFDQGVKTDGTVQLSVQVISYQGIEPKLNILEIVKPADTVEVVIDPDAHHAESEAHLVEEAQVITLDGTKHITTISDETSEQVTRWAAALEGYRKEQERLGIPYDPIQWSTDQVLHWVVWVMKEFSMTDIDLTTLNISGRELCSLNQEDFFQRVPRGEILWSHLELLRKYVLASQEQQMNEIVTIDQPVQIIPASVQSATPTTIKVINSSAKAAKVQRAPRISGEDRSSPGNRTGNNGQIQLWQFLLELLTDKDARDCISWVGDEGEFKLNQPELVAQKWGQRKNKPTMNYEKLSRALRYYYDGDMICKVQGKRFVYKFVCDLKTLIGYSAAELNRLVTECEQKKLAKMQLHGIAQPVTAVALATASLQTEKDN
# Procedure, shortened: as §1
# ERG = target: T4, ERG (Homo sapiens, UniProt P11308 1-479); details: protein: recombinant; tags: N-terminal GST; dsDNA, one strand shown
# T4 sequence: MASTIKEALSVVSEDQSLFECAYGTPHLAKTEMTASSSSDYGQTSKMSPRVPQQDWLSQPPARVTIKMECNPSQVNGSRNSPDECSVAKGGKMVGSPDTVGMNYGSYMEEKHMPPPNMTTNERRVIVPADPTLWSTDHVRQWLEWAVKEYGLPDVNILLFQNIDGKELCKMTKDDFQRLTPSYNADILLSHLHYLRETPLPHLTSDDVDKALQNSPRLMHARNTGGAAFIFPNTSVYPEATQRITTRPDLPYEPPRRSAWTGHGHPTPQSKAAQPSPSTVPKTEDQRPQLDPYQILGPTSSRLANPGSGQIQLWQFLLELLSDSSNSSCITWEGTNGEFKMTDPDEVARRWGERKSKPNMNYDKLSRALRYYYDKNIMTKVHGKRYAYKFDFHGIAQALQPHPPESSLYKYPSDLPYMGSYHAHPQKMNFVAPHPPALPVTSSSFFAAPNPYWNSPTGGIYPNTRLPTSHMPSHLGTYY
# Procedure, shortened: as §1
# ELF1 = ELF1 (Homo sapiens, UniProt P32519 1-619); details: protein: recombinant; tags: N-terminal GST; dsDNA, one strand shown
# Procedure, shortened: as §1
# EHF = target: T5, EHF (Homo sapiens, UniProt Q9NZC4 1-300); details: protein: recombinant; tags: N-terminal GST; dsDNA, one strand shown
# T5 sequence: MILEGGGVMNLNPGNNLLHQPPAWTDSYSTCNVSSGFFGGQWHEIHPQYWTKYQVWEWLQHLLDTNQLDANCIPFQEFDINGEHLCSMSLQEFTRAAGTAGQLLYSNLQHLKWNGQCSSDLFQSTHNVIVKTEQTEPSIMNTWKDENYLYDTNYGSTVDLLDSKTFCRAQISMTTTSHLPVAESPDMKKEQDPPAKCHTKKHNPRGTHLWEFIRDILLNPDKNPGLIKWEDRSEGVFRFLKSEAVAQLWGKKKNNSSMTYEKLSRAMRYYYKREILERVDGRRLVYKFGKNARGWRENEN
# Procedure, shortened: as §1
# SPI1 = SPI1 (Homo sapiens, UniProt P17947 1-270); details: protein: recombinant; tags: N-terminal GST; dsDNA, one strand shown
# Procedure, shortened: as §1
# SPIB = SPIB (Homo sapiens, UniProt Q01892 1-262); details: protein: recombinant; tags: N-terminal GST; dsDNA, one strand shown
# Procedure, shortened: as §1
# ELK3 = target: T6, ELK3 (Homo sapiens, UniProt P41970 1-407); details: protein: recombinant; tags: N-terminal GST; dsDNA, one strand shown
# T6 sequence: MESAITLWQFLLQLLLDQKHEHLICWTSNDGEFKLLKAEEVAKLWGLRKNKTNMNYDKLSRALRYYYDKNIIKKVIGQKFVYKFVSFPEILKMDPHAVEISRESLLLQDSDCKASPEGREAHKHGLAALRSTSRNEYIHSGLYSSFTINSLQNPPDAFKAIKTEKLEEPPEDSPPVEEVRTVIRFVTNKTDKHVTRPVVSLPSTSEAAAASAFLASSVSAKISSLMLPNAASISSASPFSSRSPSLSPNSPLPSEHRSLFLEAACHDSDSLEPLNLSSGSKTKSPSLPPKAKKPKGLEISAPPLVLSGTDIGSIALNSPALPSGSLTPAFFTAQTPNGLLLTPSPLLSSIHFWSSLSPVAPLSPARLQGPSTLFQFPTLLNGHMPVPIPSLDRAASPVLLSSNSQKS
# Procedure, shortened: as §1
# FEV = target: T7, FEV (Homo sapiens, UniProt Q99581 1-238); details: protein: recombinant; tags: N-terminal GST; dsDNA, one strand shown
# T7 sequence: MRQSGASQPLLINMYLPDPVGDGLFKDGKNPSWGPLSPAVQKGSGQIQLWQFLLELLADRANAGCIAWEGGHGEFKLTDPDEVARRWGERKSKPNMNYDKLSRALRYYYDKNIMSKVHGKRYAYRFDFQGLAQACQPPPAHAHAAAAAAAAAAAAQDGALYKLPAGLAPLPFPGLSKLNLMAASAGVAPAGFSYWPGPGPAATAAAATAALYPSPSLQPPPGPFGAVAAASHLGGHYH
# Procedure, shortened: as §1
# ETV5 = ETV5 (Homo sapiens, UniProt P41161 1-510); details: protein: recombinant; tags: N-terminal GST; dsDNA, one strand shown
# Procedure, shortened: as §1
# HSF1 = HSF1 (Homo sapiens, UniProt Q00613 1-529); details: protein: recombinant; tags: N-terminal GST; chain copies: 3; dsDNA, one strand shown
# Procedure, shortened: as §1
# SPIC = target: T8, SPIC (Homo sapiens, UniProt Q8N5J4 1-248); details: protein: recombinant; tags: N-terminal GST; dsDNA, one strand shown
# T8 sequence: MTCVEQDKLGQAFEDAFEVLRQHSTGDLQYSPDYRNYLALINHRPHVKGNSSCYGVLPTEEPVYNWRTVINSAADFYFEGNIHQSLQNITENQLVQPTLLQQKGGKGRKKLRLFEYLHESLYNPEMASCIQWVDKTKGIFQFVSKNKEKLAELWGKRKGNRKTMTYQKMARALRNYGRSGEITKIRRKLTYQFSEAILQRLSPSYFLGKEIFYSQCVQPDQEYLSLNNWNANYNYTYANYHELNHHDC
# Procedure, shortened: as §1
# ELF4 = ELF4 (Homo sapiens, UniProt Q99607 1-663); details: protein: recombinant; tags: N-terminal GST; dsDNA, one strand shown
# Procedure, shortened: as §1
# ELK4 = target: T9, ELK4 (Homo sapiens, UniProt P28324-2 1-405); details: protein: recombinant; tags: N-terminal GST; dsDNA, one strand shown
# T9 sequence: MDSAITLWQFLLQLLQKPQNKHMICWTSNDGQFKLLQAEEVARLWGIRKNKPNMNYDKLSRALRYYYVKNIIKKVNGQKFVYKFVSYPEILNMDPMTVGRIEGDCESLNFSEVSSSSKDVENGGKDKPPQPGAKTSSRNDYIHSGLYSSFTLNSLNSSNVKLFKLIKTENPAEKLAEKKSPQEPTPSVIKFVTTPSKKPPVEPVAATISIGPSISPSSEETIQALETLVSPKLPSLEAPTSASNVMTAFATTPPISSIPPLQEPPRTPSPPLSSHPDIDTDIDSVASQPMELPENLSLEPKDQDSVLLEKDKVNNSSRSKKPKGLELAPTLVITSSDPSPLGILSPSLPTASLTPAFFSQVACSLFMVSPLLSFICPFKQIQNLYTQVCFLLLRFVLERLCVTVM
# Procedure, shortened: as §1
# ETV2 = target: T10, ETV2 (Homo sapiens, UniProt O00321 1-342); details: protein: recombinant; tags: N-terminal GST; dsDNA, one strand shown
# T10 sequence: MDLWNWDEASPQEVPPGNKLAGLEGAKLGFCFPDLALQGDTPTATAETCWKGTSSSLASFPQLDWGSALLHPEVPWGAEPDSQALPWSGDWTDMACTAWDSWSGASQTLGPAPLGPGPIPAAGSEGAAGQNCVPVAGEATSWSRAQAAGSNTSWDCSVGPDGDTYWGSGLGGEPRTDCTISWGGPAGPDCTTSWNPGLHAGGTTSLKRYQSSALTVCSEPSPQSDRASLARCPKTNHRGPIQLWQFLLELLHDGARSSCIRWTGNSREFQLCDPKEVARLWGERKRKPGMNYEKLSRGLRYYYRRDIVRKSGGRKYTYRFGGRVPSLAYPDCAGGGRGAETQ
# Procedure, shortened: as §1
# ELF3 = target: T11, ELF3 (Homo sapiens, UniProt P78545 1-371); details: protein: recombinant; tags: N-terminal GST; dsDNA, one strand shown
# T11 sequence: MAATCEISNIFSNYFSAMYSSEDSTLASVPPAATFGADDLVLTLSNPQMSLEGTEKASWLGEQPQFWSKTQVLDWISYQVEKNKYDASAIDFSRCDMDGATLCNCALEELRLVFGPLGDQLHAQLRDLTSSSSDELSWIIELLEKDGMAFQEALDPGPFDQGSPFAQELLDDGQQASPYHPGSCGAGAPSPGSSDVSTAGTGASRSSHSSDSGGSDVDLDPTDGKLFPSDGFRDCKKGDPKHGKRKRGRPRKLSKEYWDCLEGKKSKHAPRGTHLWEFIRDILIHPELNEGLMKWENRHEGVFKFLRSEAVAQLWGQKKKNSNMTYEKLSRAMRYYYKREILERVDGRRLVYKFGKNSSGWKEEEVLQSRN
# Procedure, shortened: as §1
# CRX = CRX (Homo sapiens, UniProt O43186 1-299); details: protein: recombinant; tags: N-terminal GST; dsDNA, one strand shown
# Procedure, shortened: as §1
# ETV1 = ETV1 (Homo sapiens, UniProt P50549 1-477); details: protein: recombinant; tags: N-terminal GST; dsDNA, one strand shown
# Procedure, shortened: as §1
# Sequence of SPIB (Q01892 whole entry): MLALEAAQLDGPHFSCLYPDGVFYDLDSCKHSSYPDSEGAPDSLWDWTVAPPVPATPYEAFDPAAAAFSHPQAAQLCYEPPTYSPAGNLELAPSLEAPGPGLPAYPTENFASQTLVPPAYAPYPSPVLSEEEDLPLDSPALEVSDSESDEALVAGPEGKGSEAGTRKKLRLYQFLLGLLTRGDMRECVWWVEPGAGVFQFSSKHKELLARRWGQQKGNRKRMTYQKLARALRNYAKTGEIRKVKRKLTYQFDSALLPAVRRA
# Sequence of ETV5 (P41161 whole entry): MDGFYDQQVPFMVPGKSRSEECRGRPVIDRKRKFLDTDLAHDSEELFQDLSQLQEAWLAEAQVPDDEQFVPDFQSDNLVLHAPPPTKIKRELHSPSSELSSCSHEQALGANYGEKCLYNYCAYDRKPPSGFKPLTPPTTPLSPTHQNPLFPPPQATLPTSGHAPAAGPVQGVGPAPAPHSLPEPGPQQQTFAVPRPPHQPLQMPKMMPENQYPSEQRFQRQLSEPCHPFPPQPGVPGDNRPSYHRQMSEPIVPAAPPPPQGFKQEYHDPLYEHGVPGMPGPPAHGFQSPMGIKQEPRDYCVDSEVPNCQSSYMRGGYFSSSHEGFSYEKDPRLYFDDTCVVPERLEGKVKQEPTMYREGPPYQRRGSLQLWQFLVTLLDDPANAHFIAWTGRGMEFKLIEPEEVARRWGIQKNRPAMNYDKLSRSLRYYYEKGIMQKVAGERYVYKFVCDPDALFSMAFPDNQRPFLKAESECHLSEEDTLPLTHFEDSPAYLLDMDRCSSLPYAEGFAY
# Sequence of CRX (O43186 whole entry): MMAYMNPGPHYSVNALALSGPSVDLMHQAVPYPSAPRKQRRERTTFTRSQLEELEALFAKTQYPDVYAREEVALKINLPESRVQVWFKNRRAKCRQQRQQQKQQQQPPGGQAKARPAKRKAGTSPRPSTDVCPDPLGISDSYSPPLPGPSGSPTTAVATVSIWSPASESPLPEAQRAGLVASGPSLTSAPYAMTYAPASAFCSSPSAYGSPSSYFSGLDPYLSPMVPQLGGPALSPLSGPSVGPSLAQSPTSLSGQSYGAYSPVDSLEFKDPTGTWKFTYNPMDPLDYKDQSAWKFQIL
# Sequence of ETV1 (P50549 whole entry): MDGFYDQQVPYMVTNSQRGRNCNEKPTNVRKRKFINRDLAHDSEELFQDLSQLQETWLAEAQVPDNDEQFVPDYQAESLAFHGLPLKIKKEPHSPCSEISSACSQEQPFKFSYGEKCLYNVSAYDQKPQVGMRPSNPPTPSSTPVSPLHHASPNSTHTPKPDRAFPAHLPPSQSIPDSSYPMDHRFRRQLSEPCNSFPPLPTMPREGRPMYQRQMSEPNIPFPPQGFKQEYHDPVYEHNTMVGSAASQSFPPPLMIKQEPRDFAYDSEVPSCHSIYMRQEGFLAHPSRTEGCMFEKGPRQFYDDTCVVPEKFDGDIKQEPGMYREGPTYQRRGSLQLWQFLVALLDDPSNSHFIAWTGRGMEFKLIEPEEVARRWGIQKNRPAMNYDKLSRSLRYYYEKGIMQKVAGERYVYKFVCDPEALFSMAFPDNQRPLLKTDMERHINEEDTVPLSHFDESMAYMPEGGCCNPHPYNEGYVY
# Sequence of ELF4 (Q99607 whole entry): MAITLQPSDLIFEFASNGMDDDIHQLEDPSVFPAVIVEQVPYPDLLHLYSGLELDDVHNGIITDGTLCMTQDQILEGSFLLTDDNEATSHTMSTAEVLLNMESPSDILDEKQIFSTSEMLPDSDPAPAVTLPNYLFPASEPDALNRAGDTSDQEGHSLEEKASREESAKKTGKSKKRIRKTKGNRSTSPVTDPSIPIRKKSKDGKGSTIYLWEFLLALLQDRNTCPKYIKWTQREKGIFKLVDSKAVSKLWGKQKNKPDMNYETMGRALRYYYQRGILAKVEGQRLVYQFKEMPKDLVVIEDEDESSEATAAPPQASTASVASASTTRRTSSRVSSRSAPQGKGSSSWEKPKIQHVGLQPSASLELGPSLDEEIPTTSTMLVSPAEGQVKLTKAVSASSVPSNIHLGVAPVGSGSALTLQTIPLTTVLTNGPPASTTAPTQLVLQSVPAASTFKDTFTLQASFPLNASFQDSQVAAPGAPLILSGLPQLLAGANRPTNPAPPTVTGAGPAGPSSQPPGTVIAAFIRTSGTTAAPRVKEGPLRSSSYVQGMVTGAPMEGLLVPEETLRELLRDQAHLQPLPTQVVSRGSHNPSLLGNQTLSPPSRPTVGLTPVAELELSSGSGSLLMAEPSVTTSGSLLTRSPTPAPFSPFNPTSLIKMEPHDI
# Sequence of ELF1 (P32519 whole entry): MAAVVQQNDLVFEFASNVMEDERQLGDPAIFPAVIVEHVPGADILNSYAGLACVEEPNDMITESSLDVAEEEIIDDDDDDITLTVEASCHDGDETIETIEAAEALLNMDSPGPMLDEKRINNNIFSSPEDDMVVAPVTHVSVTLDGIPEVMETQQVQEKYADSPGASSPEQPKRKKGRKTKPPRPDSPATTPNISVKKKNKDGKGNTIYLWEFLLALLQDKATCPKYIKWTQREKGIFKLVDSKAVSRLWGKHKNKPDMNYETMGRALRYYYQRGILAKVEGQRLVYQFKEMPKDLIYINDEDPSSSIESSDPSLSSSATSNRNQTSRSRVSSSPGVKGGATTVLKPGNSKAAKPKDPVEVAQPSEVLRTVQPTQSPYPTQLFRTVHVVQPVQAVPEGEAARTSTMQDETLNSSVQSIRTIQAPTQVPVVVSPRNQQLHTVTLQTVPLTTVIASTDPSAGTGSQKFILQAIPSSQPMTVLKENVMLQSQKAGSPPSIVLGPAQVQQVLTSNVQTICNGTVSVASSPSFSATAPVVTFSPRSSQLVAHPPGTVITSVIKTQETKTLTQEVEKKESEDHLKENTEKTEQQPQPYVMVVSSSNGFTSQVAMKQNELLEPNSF
# Sequence of HSF1 (Q00613 whole entry): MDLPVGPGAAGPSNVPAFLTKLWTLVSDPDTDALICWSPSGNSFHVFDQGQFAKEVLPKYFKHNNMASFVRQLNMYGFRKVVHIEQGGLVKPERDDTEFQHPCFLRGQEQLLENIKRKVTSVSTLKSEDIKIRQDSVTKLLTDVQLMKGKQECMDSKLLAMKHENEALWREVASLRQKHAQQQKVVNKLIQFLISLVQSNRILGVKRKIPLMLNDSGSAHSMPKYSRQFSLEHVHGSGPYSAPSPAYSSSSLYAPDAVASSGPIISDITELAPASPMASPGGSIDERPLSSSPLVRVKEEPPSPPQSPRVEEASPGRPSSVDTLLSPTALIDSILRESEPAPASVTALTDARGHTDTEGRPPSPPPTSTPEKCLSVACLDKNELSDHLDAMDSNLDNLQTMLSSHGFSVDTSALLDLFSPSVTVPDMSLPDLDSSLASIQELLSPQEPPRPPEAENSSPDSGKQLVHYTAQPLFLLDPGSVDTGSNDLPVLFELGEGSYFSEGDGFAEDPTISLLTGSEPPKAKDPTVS
sequence,measurement,setting,value
CAAAAC,binding signal,FLI1,"1.19 fold enrichment (6-mer frequency, TF over GST control)"
same,binding signal,ELK1,"1.27 fold enrichment (6-mer frequency, TF over GST control)"
same,binding signal,GABPA,"1.3 fold enrichment (6-mer frequency, TF over GST control)"
same,binding signal,ERG,"1.23 fold enrichment (6-mer frequency, TF over GST control)"
same,binding signal,ELF1,"1.28 fold enrichment (6-mer frequency, TF over GST control)"
same,binding signal,EHF,"1.26 fold enrichment (6-mer frequency, TF over GST control)"
same,binding signal,SPI1,"1.38 fold enrichment (6-mer frequency, TF over GST control)"
same,binding signal,SPIB,"1.23 fold enrichment (6-mer frequency, TF over GST control)"
same,binding signal,ELK3,"1.21 fold enrichment (6-mer frequency, TF over GST control)"
same,binding signal,FEV,"1.3 fold enrichment (6-mer frequency, TF over GST control)"
same,binding signal,ETV5,"1.26 fold enrichment (6-mer frequency, TF over GST control)"
same,binding signal,HSF1,"1.05 fold enrichment (6-mer frequency, TF over GST control)"
same,binding signal,SPIC,"1.23 fold enrichment (6-mer frequency, TF over GST control)"
same,binding signal,ELF4,"1.34 fold enrichment (6-mer frequency, TF over GST control)"
same,binding signal,ELK4,"1.28 fold enrichment (6-mer frequency, TF over GST control)"
same,binding signal,ETV2,"1.24 fold enrichment (6-mer frequency, TF over GST control)"
same,binding signal,ELF3,"1.28 fold enrichment (6-mer frequency, TF over GST control)"
same,binding signal,CRX,"1.02 fold enrichment (6-mer frequency, TF over GST control)"
same,binding signal,ETV1,"1.2 fold enrichment (6-mer frequency, TF over GST control)"
